In PubChem BioAssay (Tox21):
Records with an inconclusive call do not appear. Calls of active or inactive are those of the source. Unless noted, the call rests on the fitted dose curve; in most records, active means well fitted curve in the direction sought with a large enough effect in the repeat runs; inconclusive means weak or mixed curves; inactive means no such curve, though single readings can be large; an effect the other way counts as inactive or inconclusive.

Assays:
[1] = qHTS assay to identify small molecule antagonists of the peroxisome proliferator-activated receptor delta (PPARd) signaling pathway - cell viability counter screen (AID 743213); settings: PPARd-bla HEK293H viability, CellTiter-Glo luminescence, 17 h; series mostly up to 62 µM; further: potency means the concentration at half of the fitted maximal effect; nearly all actives have a fitted effect of over 50% in size
In short: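 Cytotoxicity counter screen: CellTiter-Glo luminescence read 30 min after addition, in the same wells as the reporter assay. There, PPARd UAS-bla HEK293H cells (3000/well) were treated 17 h at 37 C with compound and 300 nM L165041.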

[2] = qHTS assay to identify small molecule agonists of the farnesoid-X-receptor (FXR) signaling pathway - cell viability counter screen (AID 743218); settings: FXR-bla HEK293T viability, CellTiter-Glo luminescence, 16 h; series mostly up to 62.6 µM; further: nearly all actives have a fitted effect of over 45% in size; further: potency means the concentration at half of the fitted maximal effect
In short: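 Same-well cytotoxicity check on FXR-UAS-bla HEK 293T cells: 5 h attachment, 16 h compound at 37 C, CellTiter-Glo luminescence read at room temperature after 30 min.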

[3] = qHTS assay to identify small molecule antagonists of the farnesoid-X-receptor (FXR) signaling pathway - cell viability counter screen (AID 743221; active means well fitted cell-killing curve with a large enough effect in the repeat runs, not every such curve was filed as active; further: nearly all actives have a fitted effect of over 50% in size; further: potency means the concentration at half of the fitted maximal effect); settings: FXR-bla HEK293T viability, CellTiter-Glo luminescence, 16 h; series mostly up to 62.6 µM
In short: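 FXR-UAS-bla HEK 293T cells were treated with test compounds plus chenodeoxycholic acid (50 uM final) for 16 h at 37 C. Cell viability in the same wells was then read as CellTiter-Glo luminescence after 30 min at room temperature.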

[4] = qHTS assay to identify small molecule agonists of the vitamin D receptor (VDR) signaling pathway - cell viability counter screen (AID 743224); settings: VDR-bla HEK293T viability, CellTiter-Glo luminescence, 16 h; series mostly up to 62.6 µM; further: potency means the concentration at half of the fitted maximal effect; nearly all actives have a fitted effect of over 50% in size
In short: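 Counter screen for cytotoxicity: VDR-bla cells at 2,000 cells/well, 16 h compound exposure, then CellTiter-Glo luminescence after the beta-lactamase measurement.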

[5] = qHTS assay to identify small molecule antagonists of the vitamin D receptor (VDR) signaling pathway - cell viability counter screen (AID 743225); settings: VDR-bla HEK293T viability, CellTiter-Glo luminescence, 16 h; series mostly up to 61 µM; further: nearly all actives have a fitted effect of over 50% in size; further: potency means the concentration at half of the fitted maximal effect
In short: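 VDR-bla HEK 293T cells, 4 h pre-incubation at 37C, then compound plus 1-alpha,25-dihydroxyvitamin D3 (3 nM final) for 16 h. After the beta-lactamase FRET read, CellTiter-Glo was added to the same wells; luminescence after 30 min at room temperature.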

[6] = qHTS assay to identify small molecule antagonists of the retinoid-related orphan receptor gamma (ROR-gamma) signaling pathway - cell viability counter screen (AID 1159520); settings: Tet-on RORgamma CHO cells viability, ATP luminescence, 16 h; series mostly up to 92.4 µM; further: nearly all actives have a fitted effect of over 50% in size; further: potency means the concentration at half of the fitted maximal effect
In short: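 Cytotoxicity was read from cellular ATP (CellTiter-Glo luminescence) after 16 hr at 37 C with 1 uM doxycycline induction. The inducer was added 2 hr after compound transfer to Tet-on ROR gamma CHO cells.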

[7] = target: Nuclear receptor ROR-gamma (Homo sapiens) (UniProt P51449); assay: qHTS assay to identify small molecule antagonists of the retinoid-related orphan receptor gamma (ROR-gamma) signaling pathway (AID 1159521; further: nearly all actives have a fitted effect of over 50% in size; further: potency means the concentration at half of the fitted maximal effect); settings: Tet-on RORgamma CHO cells, RORE-luciferase, 16 h; series mostly up to 92.4 µM
In short: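 Tet-on RORγ CHO cells carrying a ROR response element–luciferase reporter were pretreated with compounds for 2 h, then induced with 1 uM (final) doxycycline hyclate for 16 h at 37 C. Antagonism was read as decreased ONE-Glo luminescence.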

[8] = qHTS assay to identify small molecule agonists of the RXR signaling pathway - cell viability counter screen (AID 1159529); settings: RXR-alpha-bla HEK293T viability, CellTiter-Glo, 16 h; series mostly up to 76.8 µM; further: nearly all actives have a fitted effect of over 50% in size; further: potency means the concentration at half of the fitted maximal effect
In short: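 RXR-alpha-UAS-bla HEK 293T cells in medium with 2% charcoal-stripped FBS were preincubated 5 hr, then exposed to compounds for 16 hr at 37 C. Viability was read as CellTiter-Glo luminescence after 30 min at room temperature.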

[9] = qHTS assay to identify small molecule antagonists of the retinoid acid receptor (RAR) signaling pathway - cell viability counter screen (AID 1159551); settings: C3RL4 cells viability, ATP luminescence (CellTiter-Glo), 6 h; series mostly up to 92.4 µM; further: nearly all actives have a fitted effect of over 35% in size; further: potency means the concentration at half of the fitted maximal effect
In short: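 Measured by luminescent ATP detection, viability reflects C3RL4 cells treated 6 h at 37 C with test chemicals in the presence of 1 uM (final) retinol.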

[10] = target: Vitamin D3 receptor (Homo sapiens) (UniProt P11473); assay: qHTS assay to identify small molecule agonists of the vitamin D receptor (VDR) signaling pathway (AID 743222; calls by dose curve); settings: HEK293T VDR-UAS-bla, beta-lactamase FRET ratio, 16 h; series mostly up to 63.5 µM
In short: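 Using LiveBLAzer B/G FRET detection, agonism was scored in VDR-bla cells exposed overnight (16 h, 37C) to DMSO-dissolved compounds; substrate incubation was 2 h at room temperature.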

[11] = target: Vitamin D3 receptor (Homo sapiens) (UniProt P11473); assay: qHTS assay to identify small molecule antagonists of the vitamin D receptor (VDR) signaling pathway (AID 743223; active means well fitted inhibition curve with a large enough effect in the signal ratio in the repeat runs, not every such curve was filed as active; the % refers to the signal ratio; further: potency means the concentration at half of the fitted maximal effect); settings: VDR-UAS-bla HEK293T, beta-lactamase FRET ratio, 16 h; series mostly up to 61 µM
In short: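 VDR-bla cells were plated, incubated 4 h at 37C, then given compound and 1alpha,25-dihydroxyvitamin D3 (3 nM final). After 16 h at 37C, LiveBLAzer B/G FRET substrate was added for 2 h at room temperature and fluorescence read.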

[12] = qHTS assay to identify small molecule agonists of the AP-1 signaling pathway - cell viability counter screen (AID 1159525; calls by dose curve; further: nearly all actives have a fitted effect of over 55% in size; further: potency means the concentration at half of the fitted maximal effect); settings: ME-180 (cervical carcinoma) AP-1-bla cells viability, ATP luminescence, 5 h; series mostly up to 76.8 µM
In short: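 Intracellular ATP by Cell Titer Glo luminescence (30 min, RT) in the same ME-180 AP-1-bla wells after the 5 h compound exposure at 37 °C. Normalised to tetra n-octyl ammonium bromide and DMSO controls.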

[13] = qHTS assay to identify small molecule antagonists of the retinoic acid receptor (RAR) signaling pathway (AID 1159552; further: nearly all actives have a fitted effect of over 50% in size; further: potency means the concentration at half of the fitted maximal effect); settings: C3RL4 RARE luciferase reporter, retinol-stimulated, 6 h; series mostly up to 92.4 µM
In short: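 RARE-luc C3RL4 cells; cpds + 1 uM (final) retinol, 6 hr, 37 C/5% CO2; luciferase reagent, 30 min RT, luminescence readout. Inhibitors of retinol-driven signal scored.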

[14] = qHTS assay to identify small molecule agonists of the retinoic acid receptor (RAR) signaling pathway (AID 1159553); settings: C3RL4 RARE luciferase reporter, agonist, 6 h; series mostly up to 73.3 µM
In short: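 6 hr compound exposure (DMSO vehicle) of overnight-plated C3RL4 RARE-luc cells at 37 C; luminescence quantified after 30 min RT with luciferase reagent.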

[15] = target: Bile acid receptor (Homo sapiens) (UniProt Q96RI1); assay: qHTS assay to identify small molecule agonists of the farnesoid-X-receptor (FXR) signaling pathway (AID 743220; active means well fitted activation curve with a large enough effect in the signal ratio in the repeat runs, not every such curve was filed as active; the % refers to the signal ratio); settings: HEK293T FXR-UAS-bla, beta-lactamase FRET ratio, 16 h; series mostly up to 62.6 µM
In short: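 FXR-UAS-bla HEK 293T cells carrying a UAS-driven beta-lactamase reporter were plated for 5 h at 37C/5% CO2, then exposed to DMSO-dissolved Tox21 10K compounds for 16 h at 37C. A LiveBLAzer B/G FRET substrate was loaded for 2 h at room temperature before fluorescence reading.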

[16] = target: Peroxisome proliferator-activated receptor delta (Homo sapiens) (UniProt Q03181); assay: qHTS assay to identify small molecule antagonists of the peroxisome proliferator-activated receptor delta (PPARd) signaling pathway (AID 743215; active means well fitted inhibition curve with a large enough effect in the signal ratio in the repeat runs, not every such curve was filed as active; the % refers to the signal ratio;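 further: cells stimulated with agonist L165041 at 300 nM final during compound exposure; potency means the concentration at half of the fitted maximal effect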); settings: HEK293H PPARd-UAS-bla, beta-lactamase FRET ratio, antagonist, 17 h; series mostly up to 62 µM
In short: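 Screen format: qHTS, antagonist mode. HEK293H PPARd-bla cells received compound and 300 nM L165041 (final), 17 h, 37 C. Beta-lactamase detected via FRET substrate fluorescence, 2 h, room temperature.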

Measured: Potency

Sequence of Vitamin D3 receptor (Homo sapiens) (P11473 whole entry, looked up): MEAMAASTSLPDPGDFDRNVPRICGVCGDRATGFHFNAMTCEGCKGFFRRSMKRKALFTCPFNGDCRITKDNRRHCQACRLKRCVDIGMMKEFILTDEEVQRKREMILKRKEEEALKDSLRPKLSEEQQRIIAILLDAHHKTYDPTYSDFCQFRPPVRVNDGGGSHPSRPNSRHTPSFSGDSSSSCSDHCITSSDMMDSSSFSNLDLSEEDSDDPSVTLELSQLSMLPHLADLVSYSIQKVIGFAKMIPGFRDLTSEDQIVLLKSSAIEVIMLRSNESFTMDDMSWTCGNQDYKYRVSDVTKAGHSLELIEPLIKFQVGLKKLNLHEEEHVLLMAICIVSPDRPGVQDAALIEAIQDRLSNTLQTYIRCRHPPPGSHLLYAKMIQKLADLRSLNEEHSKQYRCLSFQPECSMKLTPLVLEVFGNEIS
Sequence of Peroxisome proliferator-activated receptor delta (Homo sapiens) (Q03181 whole entry, looked up): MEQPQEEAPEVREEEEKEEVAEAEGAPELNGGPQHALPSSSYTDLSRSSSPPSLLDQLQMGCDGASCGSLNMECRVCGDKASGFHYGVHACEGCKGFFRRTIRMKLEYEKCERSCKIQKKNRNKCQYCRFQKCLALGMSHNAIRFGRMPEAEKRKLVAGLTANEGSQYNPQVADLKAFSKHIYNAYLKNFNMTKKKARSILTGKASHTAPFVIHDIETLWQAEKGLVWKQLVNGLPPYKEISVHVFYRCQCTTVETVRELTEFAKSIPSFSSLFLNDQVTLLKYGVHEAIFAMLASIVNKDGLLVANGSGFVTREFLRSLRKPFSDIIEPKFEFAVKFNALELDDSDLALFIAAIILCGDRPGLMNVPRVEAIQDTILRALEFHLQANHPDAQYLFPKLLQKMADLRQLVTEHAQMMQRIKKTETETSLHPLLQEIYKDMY
Sequence of Bile acid receptor (Homo sapiens) (Q96RI1 whole entry, looked up): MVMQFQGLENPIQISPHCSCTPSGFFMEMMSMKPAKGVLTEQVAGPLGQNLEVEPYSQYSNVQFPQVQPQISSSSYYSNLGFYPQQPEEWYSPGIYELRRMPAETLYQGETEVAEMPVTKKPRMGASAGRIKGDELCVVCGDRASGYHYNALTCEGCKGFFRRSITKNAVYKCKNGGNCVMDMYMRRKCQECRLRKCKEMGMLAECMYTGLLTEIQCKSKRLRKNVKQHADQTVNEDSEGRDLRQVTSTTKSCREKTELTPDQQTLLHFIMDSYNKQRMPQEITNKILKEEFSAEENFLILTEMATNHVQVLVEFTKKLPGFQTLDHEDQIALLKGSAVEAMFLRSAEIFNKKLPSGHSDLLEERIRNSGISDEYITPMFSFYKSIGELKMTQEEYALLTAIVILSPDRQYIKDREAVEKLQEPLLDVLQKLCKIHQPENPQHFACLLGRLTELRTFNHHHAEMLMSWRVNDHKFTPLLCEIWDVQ

Cc1cc(Br)ccc1NC(=O)CCl
inactive: [9]
active: [1] 24.5 µM | [2] 24.5 µM | [3] 19.5 µM | [4] 12.3 µM | [5] 19.5 µM | [6] 27.3 µM | [7] 19.3 µM | [8] 21.9 µM

CCCCCCCCCCCCCCCCC(C(=O)O)C(O)(CC(=O)O)C(=O)O (centres undefined)
active: [1] 18.8 µM | [2] 18.8 µM | [3] 23.7 µM | [4] 26.6 µM | [12] 21.3 µM | [8] 19 µM
inactive: [10] | [11] | [6] | [7] | [9] | [13] | [14]

O=C1OC2(c3ccccc31)c1ccc(O)c(Br)c1Oc1c2ccc(O)c1Br
inactive: [6] | [7] | [12] | [8] | [9] | [13]

Cc1ccc(S(=O)(=O)C(I)I)cc1
active: [6] 17.2 µM | [7] 6.11 µM | [12] 17.4 µM | [8] 12.3 µM | [9] 43.3 µM | [13] 9.69 µM

O=C(c1ccccc1)c1ccc(Cl)cc1
active: [7] 68.6 µM
inactive: [6] | [13]

Oc1ccc(C2(c3ccc(O)c(C4CCCCC4)c3)CCCCC2)cc1C1CCCCC1
active: [6] 24.3 µM | [7] 17.2 µM | [8] 19.5 µM | [13] 27.3 µM

O=[N+]([O-])c1ccc(O)c2ncccc12
active: [11] 9.52 µM | [6] 23.7 µM | [7] 29.8 µM
inactive: [2] | [15] | [3] | [5] | [9] | [13]

CN1CCN(c2ccccc2/C=C2\SCCN(c3ccc(Cl)c(Cl)c3)C2=O)CC1
inactive: [10]
active: [1] 24.5 µM | [16] 21.9 µM | [2] 43.6 µM | [3] 54.9 µM | [4] 38.9 µM | [5] 43.6 µM | [6] 68.6 µM | [7] 7.7 µM | [8] 24.5 µM | [13] 48.6 µM

CCCCCCCCSCc1cc(C)c(O)c(CSCCCCCCCC)c1
active: [7] 61.1 µM
inactive: [6] | [9]

N#Cc1nc(Cl)c(Cl)c(Cl)c1Cl
active: [1] 15.5 µM | [16] 7.76 µM | [2] 13.8 µM | [11] 6.92 µM | [4] 11 µM | [5] 19.5 µM | [6] 1.93 µM | [7] 2.73 µM | [8] 15.5 µM
inactive: [10]
